# Screening results as filed in PubChem.
# HT1080-NT tox – kills 2HG-producing HT-1080-NT fibrosarcoma cells; HT-1080-NT fibrosarcoma viability, CellTiter-Glo ATP luminescence, 48 h; Potency, µM (highest dose often 46.1 µM), inactives show at the top dose activity, negative = less viability, usual class: cytotoxic; 1.6% of 360,000 active; AID 686970;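 note: NT is the 2HG producing partner of a matched IDH1 knockdown line; 0% = DMSO-treated cells and -100% = media-only wells without cells; nearly all actives have a fitted effect of over 55% in size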
#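 Toxicity toward the 2HG-producing NT line was scored as %Activity, normalised to DMSO and no-cell wells, from CellTiter-Glo luminescence after 48 hours' treatment.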
# KB-V1 cytotox – KB-V1 MDR subline cytotoxicity; KB-V1 MDR cells viability, CellTiter-Glo, 72 h; Potency, µM (highest dose often 46.1 µM), most hits filed as cytotoxic; 3.4% of 400,000 active; AID 1347076; note: nearly all actives have a fitted effect of over 60% in size
#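 KB-V1, DMEM (no phenol red) + 10% FBS; cpd pin-transferred, titration series; 72 h, 37 degrees C; CellTiter-Glo, luminescence. Data normalized, curve-fit.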
# DT40 TDP1 CPT – growth inhibition of DT40 Tdp1-/-;hTDP1 cells with camptothecin (screen for TDP1 inhibitors). chicken DT40 Tdp1-/-;hTDP1 cells + 20 nM CPT, ATP luminescence, 48 h. Potency, µM (series often up to 46.2 µM), for the others: top-dose activity change, negative = growth inhibition, most hits filed as inhibitors. 12% of 420,000 active; note: nearly all actives have a fitted effect of over 55% in size
#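 Chicken DT40 Tdp1-/- cells stably complemented with human TDP1 were seeded at 400 cells/well in medium containing 20 nM camptothecin, exposed to pin-transferred compounds, and grown at 37 °C for at least 48 hr. Viability was read as ATP luminescence.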
# DT40 TDP1 no CPT – qHTS for Inhibitors of human tyrosyl-DNA phosphodiesterase 1 (TDP1): qHTS in cells in absence of CPT; AID 686978, 2013; Potency, µM (series often up to 46.2 µM), without a hit: at the top dose activity change, negative = growth inhibition, actives largely listed as inhibitors; 15% of 420,000 active; DT40 Tdp1-/- hTDP1 cells, no CPT, ATP luminescence, 48 h; note: nearly all actives have a fitted effect of over 55% in size
#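 Luminescent ATP content (CellTiter-Glo) served as the growth readout. Knockout chicken DT40 cells expressing human TDP1 were exposed to compounds without camptothecin for a minimum 48 hr at 37 °C.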
# KB-3-1 tox – KB-3-1 parental cell cytotoxicity; KB-3-1 viability, CellTiter-Glo ATP luminescence, 72 h; Potency, µM (top dose mostly 46.1 µM), most hits filed as cytotoxic; 1.4% of 400,000 active; AID 1347075; note: nearly all actives have a fitted effect of over 60% in size
#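 Luminescent ATP read-out (CellTiter-Glo) measures survival of drug-naive KB-3-1 cells after 72 h compound exposure at 37 °C. Titration series was screened from lowest to highest concentration, with DMSO vehicle plates as background controls.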
# HT1080 IDH1KD tx – HT-1080 IDH1 knockdown cell toxicity (counter line); HT-1080 IDH1 knockdown viability, ATP luminescence, 48 h; Potency, µM (highest dose often 46.1 µM), without a hit: top-dose activity, negative = toxicity, actives largely listed as cytotoxic; 2% of 360,000 active; AID 686971;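 note: 0% = DMSO wells and -100% = cell-free medium wells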
#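 After a 2 h attachment period, IDH1KD HT-1080 cells took pin-transferred compound for 48 h at 37 °C; ATP-based luminescence after 10 min room-temperature reagent incubation reported viability.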
# * marks the source's active call; other numbers are inactive results; i = inactive; u = inconclusive; x = no result given; [ ] = dose if it differs, or a comment. Hits are enriched below; roughly 19% of the tested compounds scored in any of these assays. Calls come from the whole dose curve; as a rule, active = well fitted curve in the direction sought with a large enough effect; inconclusive = small, poorly fitted or top-dose-only effect, or another doubt; inactive = no such curve, though single readings can be large; an effect the other way counts as inactive or inconclusive. Unless noted, % is set by controls: 0 for no effect and ±100 for the full control effect; potency is the fitted concentration of half-maximal effect.
SMILES,HT1080-NT tox,KB-V1 cytotox,DT40 TDP1 CPT,DT40 TDP1 no CPT,KB-3-1 tox,HT1080 IDH1KD tx
Cc1noc(C)c1COc1ccc(C(=O)NCc2cccs2)cc1,-2%,u,-7%,-23%,i,-4%
Cn1c(=O)c(C(=O)Nc2ccccc2S(N)(=O)=O)c(O)c2ccccc21,-19%,u,u,u,i,-25%
C#CCNC(=O)C1=C[C@@H](C)C[C@@H](OCc2ccc(CO)cc2)O1,3%,i,-21%,-3%,i,9%
CC(C)c1ccc(NC(=O)CNS(=O)(=O)c2ccc(F)cc2)cc1,10%,u,16µM*,12µM*,i,-3%
O=C(NCCOCCn1c(=O)oc2ccccc21)Nc1ccc(F)cc1F,x,i,10µM*,12µM*,i,x
CCc1ccc(CN2CCCC(C(=O)Nc3ccccc3-c3ccc(OC)cc3)C2)o1 (stereo not drawn),-15%,i,u,u,i,-27%
COC(=O)[C@H](C)N(Cc1ccc(Cl)c(Cl)c1)S(=O)(=O)CCNC1CCCC1,-25%,i,u,21µM*,i,-27%
O=[N+]([O-])c1cc(C(F)(F)F)ccc1NCCc1c[nH]c2ccccc12,-3%,u,-26%,u,i,7%
Cc1cc(C(=O)N/N=C/c2cc(Br)ccc2OC(=O)c2ccccc2)n[nH]1,u,i,7.3µM*,6.5µM*,i,8.2µM*
CC(=O)N1Cc2cc(C(=O)NCC(F)(F)F)nc(-c3cccc(-c4cc5ccccc5o4)c3)c2[C@H]1CCO,3%,u,u,-30%,u,14%
COc1cccc(-c2nc(NCCN3CCOCC3)c3ccccc3n2)c1O,u,u,15µM*,18µM*,i,-27%
O=C(OCc1ccccc1)N1CCC2CC1c1c(Cl)cccc12 (stereo not drawn),-11%,i,u,18µM*,i,-1%
O=C(Nc1ccc(F)cc1)N(CCCN1CCOCC1)Cc1cc2cc3c(cc2[nH]c1=O)OCO3,0%,i,u,u,u,-9%
Cc1cc(C)c(S(=O)(=O)NCCc2ccncc2)c(C)c1,0%,i,-2%,-4%,i,1%
Cc1cccc(-n2c(SCC(=O)NCc3ccc4c(c3)OCO4)nc3ccccc3c2=O)c1,6%,i,u,u,i,3%
Cc1nc(-c2cccc(NC(=O)c3cccs3)c2)cs1,-6%,i,-23%,u,i,u
Cc1oc(-c2ccc(Cl)cc2)nc1CN1CCC(C(=O)NCc2ccco2)CC1,-25%,9.2µM*,-23%,u,i,-2%
Cc1ccc(S(=O)(=O)N(C)c2ccc3sc(C)nc3c2)cc1,u,i,u,23µM*,i,u
CC(C(=O)O)n1nc(-c2ccccc2)c2ccccc21 (stereo not drawn),0%,i,-1%,3%,i,1%
COC(=O)C1=C(c2ccccc2)c2ccccc2S(=O)(=O)N1CC(=O)Nc1ccc(OC)cc1OC,x,i,-3%,u,i,x
CCN(CC)CCCN1C(=O)c2oc3ccccc3c(=O)c2C1c1cccc(OC)c1OC (stereo not drawn),-1%,i,-4%,1%,i,1%
CCCOc1ccc(/C(O)=C2/C(=O)C(=O)N(c3cc(C)on3)C2c2ccc(C(=O)OC)cc2)cc1 (stereo not drawn),4%,i,-15%,1%,i,9%
Fc1ccccc1NC(=S)NCCc1cccc(Cl)c1,-19%,i,8.2µM*,7.3µM*,i,-25%
CCOc1ccc(CN2CCC(n3nccc3NC(=O)c3ccccc3OC)CC2)cc1,-5%,i,16µM*,u,i,1%
c1ccc(Cn2nnc3c(N4CCN(Cc5ccc6c(c5)OCO6)CC4)ncnc32)cc1,9%[9.24 µM],i,u,u,i,-15%
SMILES,HT1080-NT tox,KB-V1 cytotox,DT40 TDP1 CPT,DT40 TDP1 no CPT,KB-3-1 tox,HT1080 IDH1KD tx
CC(=O)NC(c1ccccc1)c1nc(-c2ccc(C)c(C)c2)cs1 (stereo not drawn),u,i,16µM*,18µM*,i,u
Cc1nn(-c2ccccc2)c(C)c1/C=N/n1c(-c2ccccc2Br)n[nH]c1=S,-13%,u,u,-19%,i,-6%
COc1ccccc1NC(=O)c1cc(S(=O)(=O)N2CCN(c3ccccc3Cl)CC2)ccc1F,x,i,u,-70%,i,x
CCOC(=O)CN1C(=O)N[C@@H](c2cccc(C(F)(F)F)c2)C(C(=O)OC)=C1C,6%,i,-1%,5%,i,18%
CSc1cccc(NC(=O)CC2Oc3ccccc3NC2=O)c1 (stereo not drawn),12%,u,3%,-17%,i,2%
O=C(Cn1ncc2c([nH]c3ccccc32)c1=O)Nc1cc(F)ccc1F,x,i,4%,-17%,i,x
CN(Cc1nc2ccccc2c(=O)[nH]1)C(=O)c1cc2c(s1)CCCCC2,0%,i,23µM*,16µM*,i,6%
CC1CN(c2ncnc3c2c(-c2ccccc2)cn3-c2ccc(F)cc2)CC(C)O1 (stereo not drawn),u,u,16µM*,9.2µM*,i,u
O=C(CCl)c1cc2c3c(c1)CC(=O)N3CCC2,-14%,i,1.2µM*,0.33µM*,i,u
COc1ccc(N(C)C(=O)Cn2cc(S(=O)(=O)N3CCN(c4ccccc4F)CC3)c3ccccc3c2=O)c(OC)c1,x,i,-28%,23µM*,i,x
CC(C)c1ccc(C2C3=C(CC(C)(C)CC3=O)NC3=C2C(=O)c2ccccc23)cc1 (stereo not drawn),u,u,21µM*,u,u,u
COc1ccc(-c2noc(CCCC(=O)NC3CCCC3)n2)cc1,-10%,u,16µM*,16µM*,u,-24%
OC[C@@H]1CN(Cc2ccccc2)C[C@H](n2cnc3c(N4CCN(c5ccccc5)CC4)ncnc32)O1,-12%,u,u,u,i,1%
CC(C)c1ccc(OCC(=O)N(c2ccccn2)C2CCCCC2)cc1,-4%,i,u,15µM*,i,-4%
CCN(C[C@H]1N[C@@](Cc2ccccc2)(C(=O)OC)[C@H]2C(=O)N(Cc3ccccc3)C(=O)[C@@H]12)S(=O)(=O)c1ccc(C(C)(C)C)cc1,11%,i,u,16µM*,i,6%
CC(=O)Nc1ccc(NC(=O)C(C)OC(=O)c2c(NC(C)=O)sc(C)c2C)cc1 (stereo not drawn),0%,i,-7%,-20%,i,-1%
Cc1cc(Nc2ccc(F)cc2F)nc(-n2nc(C)cc2C)n1,x,x,2.9µM*,4.6µM*,x,x
